{"source": "PubChem BioAssay (NCI)", "note": "This is part of a sample that, as a whole, favours compounds with a hit. Of some 83,000 tested, about 20% had one in any assay.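 Single-concentration screen, 48 h exposure, 96-well plates. Endpoint: percent growth. Below 10 = active.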 A number with no mark means an inactive call."}
{"test_system": "HCT-15 colon", "assay": "NCI-60 one-dose screen, 48 h (100 = growth as untreated, 0 = no growth, -100 = all killed)", "details": "10 µM unless noted", "units": {"growth": "%"}}
{"smiles": "CC(CO)(CO)C(=O)O", "growth": 100}
{"smiles": "O=C(O)Cc1cccc2ccccc12", "growth": 102}
{"smiles": "O=c1[nH]c(=O)c2cc(Cl)cc(Cl)c2[nH]1", "growth": 107}
{"smiles": "C=CCC(OC(C)=O)c1ccc(OC)c(OC)c1", "note": "(stereo unspecified)", "growth": 104}
{"smiles": "C=CCC(OC(C)=O)c1ccc(C(C)C)cc1", "note": "(stereo unspecified)", "growth": 107}
{"smiles": "COC(=O)Cc1cc(COC(C)=O)ccc1C", "growth": 106}
{"smiles": "CCCCCCCCCCCCCCCCCC(=O)NCCNC(=O)CCCCCCCCCCCCCCCCC", "growth": 95.1}
{"smiles": "CC(=O)c1cccc(N(C)S(=O)(=O)c2ccc(C)cc2)c1", "growth": 57.2}
{"smiles": "N#CC1(O)CCCCC1", "growth": 99.6}
{"smiles": "CC(=O)OC(C)c1cccc(C#N)c1", "note": "(stereo unspecified)", "growth": 105}
{"smiles": "CCN(C(C)=O)c1ccc([N+](=O)[O-])cc1", "growth": 109}
{"smiles": "CC(C)=CCC[C@@H](C)[C@H]1CC[C@@]2(C)C3=C(CC[C@]12C)[C@@]1(C)CC[C@H](O)C(C)(C)[C@@H]1CC3", "growth": 97.9}
{"smiles": "CCOc1ccc(C(=O)NCC(C)C)cc1", "growth": 103}
{"smiles": "CCOC(=O)C(C#N)=C1CCN(C)CC1", "growth": 99.5}
{"smiles": "CCOC(C=O)OCC", "growth": 102}
{"smiles": "Cc1nc(O)cc(=O)[nH]1", "growth": 119}
{"smiles": "COC1OC(C(O)C(O)CO)C(O)C(O)C1O", "note": "(stereo unspecified)", "growth": 99.1}
{"smiles": "O=C(Nc1ccccc1)c1ccco1", "growth": 105}
{"smiles": "NC(=O)OCCO", "growth": 108}
{"smiles": "CC(=O)c1ccc(C)cc1", "growth": 113}
{"smiles": "O=C(CC(CC(=O)c1ccccc1)c1ccccn1)c1ccccc1", "growth": 106}
